Values joined by “and” are separate entries in the source; they are usually repeats but may differ in a detail not shown here. Equal values may be shown once. Records with an inconclusive call do not appear. Active and inactive are the calls of the source. The call rests on the fitted dose curve; in most records, active means well fitted curve in the direction sought with a large enough effect; inconclusive means small, poorly fitted or top-dose-only effect, or another doubt; inactive means no such curve, though single readings can be large; an effect the other way counts as inactive or inconclusive. *1 amine or outer side, *2 acyl side, *3 side chain or, on linkers, in order; H or OH if unused. Where a SMILES comes first, the peptide text is derived from it. [ ]: non-standard residue; d: D form. X7 = O=C([C@@H](CC(O)CCl)O[*:1])[*:2]; aIle = CC[C@@H](C)[C@H](N)C(=O)O; NMeV = CN[C@H](C(=O)O)C(C)C; NMeA = CN[C@@H](C)C(=O)O; βAla = NCCC(=O)O
Assays:
[1] = Primary qHTS for inhibitors of nuclear receptor binding SET domain protein 2 (NSD2) in an isogenic RCH-ACV NSD2 p.E1099K mutant (9B) (AID 1645876); further: potency means the concentration at half of the fitted maximal effect; nearly all actives have a fitted effect of over 70% in size
[2] = Primary qHTS for inhibitors of nuclear receptor binding SET domain protein 2 (NSD2) in an RCH-ACV wild type WT cells (2C) (AID 1645877); further: potency means the concentration at half of the fitted maximal effect; nearly all actives have a fitted effect of over 70% in size
[3] = biological target: Glutathione peroxidase 1 (Homo sapiens) (UniProt P07203); test: Primary qHTS Assay for Inhibitors of Recombinant Selenoprotein Glutathione Peroxidase 1 (GPX1) (AID 1845191); further: nearly all actives have a fitted effect of over 65% in size
How it was run: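 GR-coupled assay: compounds preincubated 30 min at room temperature with GPX1, then reaction started with CHP; final 10 nM GPX1, 1 mM GSH, 0.5 mM CHP, 0.5 mM NADPH, 100 nM GR, 0.01% BSA, pH 7.5 Tris buffer. NADPH fluorescence (340/450 nm) read at 0 and 15 min.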

[4] = biological target: Phospholipid hydroperoxide glutathione peroxidase GPX4 (Homo sapiens) (UniProt P36969); test: Primary qHTS Assay for Inhibitors of Recombinant Selenoprotein Glutathione Peroxidase 4 (GPX4) (AID 1845192); further: nearly all actives have a fitted effect of over 65% in size
How it was run: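 GR-coupled assay: recombinant GPX4 preincubated 30 min with compound at room temperature; final 200 nM GPX4, 1 mM GSH, 0.5 mM cumene hydroperoxide, 0.5 mM NADPH, 100 nM GR, 0.01% BSA, pH 7.5 Tris. NADPH fluorescence (340/450 nm) read at 0 and 15 min.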

[5] = biological target: Luciferin 4-monooxygenase (Photinus pyralis) (UniProt P08659); test: Primary firefly luciferase (FLuc) qHTS assay for identification of artifact compounds. (AID 1845220); conditions: outcome: dose series up to 54.1 µM unless noted; further: nearly all actives have a fitted effect of over 60% in size
How it was run: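 Titrated compounds were incubated 15 min at RT, protected from light, with luciferin and ATP at 10 uM; reaction started with 10 nM FLuc, luminescence imaged at 5 min, and concentration-response fitted by Hill equation.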

[6] = Primary fluorescence-based thiol-reactive (MSTI) qHTS assay for identification of artifact compounds. (AID 1845221);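 further: thiol-reactive compounds lower the probe fluorescence signal; nearly all actives have a fitted effect of over 65% in size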
How it was run: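 Thiol-reactive compounds detected by quenching of 4 uM MSTI fluorescence (525/598 nm) after 1 h room-temperature dark incubation in PBS pH 7.4, 2% DMSO. qHTS titration; percent inhibition Hill-fitted against Acetyl-MSTI/MSTI controls.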

[7] = system: Nanoluciferase (engineered Oplophorus gracilirostris luciferase); test: Primary Nanoluciferase (NLuc) qHTS assay for identification of artifact compounds. (AID 1845222);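 further: NLuc secreted into diluted conditioned medium of S16 cells; 0% = DMSO and -100% = no enzyme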
How it was run: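 qHTS format, against NLuc in S16 cell-conditioned medium. Nano-Glo substrate 1:100 was added after 15 min at room temperature. Luminescence was taken after a further 5 min.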

[8] = system: CRL-7250; test: Cytotoxic Profiling of Annotated Libraries Using Quantitative High-Throughput Screening (AID 1296008); conditions: Five cell lines viability, CellTiter-Glo ATP luminescence, 48-72 h; max response: active compounds read low; further: nearly all actives have a fitted effect of over 60% in size; further: potency means the concentration at half of the fitted maximal effect; on max response: on the % scale 0 is the no-effect control and ±100 the full control effect
How it was run: (§1)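 Cells exposed to compounds for 48 or 72 hr at 37 degrees Celsius. Viability read as ATP-coupled luminescence with CellTiter-Glo after 10 min at room temperature.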

[9] = system: HEK293; test: as above; conditions: Five cell lines viability, CellTiter-Glo ATP luminescence, 48-72 h; max response: active compounds read low
How it was run: as §1

[10] = system: HaCat; test: as above; conditions: Five cell lines viability, CellTiter-Glo ATP luminescence, 48-72 h; max response: active compounds read low
How it was run: as §1

[11] = system: KB-3-1; test: as above; conditions: Five cell lines viability, CellTiter-Glo ATP luminescence, 48-72 h; max response: active compounds read low
How it was run: as §1

[12] = system: NIH3T3; test: as above; conditions: Five cell lines viability, CellTiter-Glo ATP luminescence, 48-72 h; max response: active compounds read low
How it was run: as §1

[13] = system: C33A; test: Primary qHTS to identify gynecologic anti-cancer compounds using libraries of approved drugs and bioactive compounds (AID 1345084); conditions: Gynecologic cancer cell panel viability, ATPlite luminescence, 48 h; series mostly up to 57.5 µM; further: nearly all actives have a fitted effect of over 55% in size; further: potency means the concentration at half of the fitted maximal effect
How it was run: (§2)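 Five-point cytotoxicity, 48 h drug exposure at 37 C, 5% CO2, on cells seeded 16 h beforehand. ATP content read by ATPlite luminescence.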

[14] = system: Es-2; test: as above; conditions: Gynecologic cancer cell panel viability, ATPlite luminescence, 48 h; series mostly up to 57.5 µM
How it was run: as §2

[15] = system: Hek293T; test: as above; conditions: Gynecologic cancer cell panel viability, ATPlite luminescence, 48 h, control line for the selectivity index; series mostly up to 57.5 µM
How it was run: as §2

[16] = system: OV90; test: as above; conditions: Gynecologic cancer cell panel viability, ATPlite luminescence, 48 h; series mostly up to 57.5 µM
How it was run: as §2

[17] = system: PA-1; test: as above; conditions: Gynecologic cancer cell panel viability, ATPlite luminescence, 48 h; series mostly up to 57.5 µM
How it was run: as §2

[18] = system: Tov-21-G; test: as above; conditions: Gynecologic cancer cell panel viability, ATPlite luminescence, 48 h; series mostly up to 57.5 µM
How it was run: as §2

[19] = system: Tov112D; test: as above; conditions: Gynecologic cancer cell panel viability, ATPlite luminescence, 48 h; series mostly up to 57.5 µM
How it was run: as §2

[20] = system: CASKI; test: as above; conditions: Gynecologic cancer cell panel viability, ATPlite luminescence, 48 h; series mostly up to 57.5 µM
How it was run: as §2

Sequence of Glutathione peroxidase 1 (Homo sapiens) (P07203 whole entry, looked up): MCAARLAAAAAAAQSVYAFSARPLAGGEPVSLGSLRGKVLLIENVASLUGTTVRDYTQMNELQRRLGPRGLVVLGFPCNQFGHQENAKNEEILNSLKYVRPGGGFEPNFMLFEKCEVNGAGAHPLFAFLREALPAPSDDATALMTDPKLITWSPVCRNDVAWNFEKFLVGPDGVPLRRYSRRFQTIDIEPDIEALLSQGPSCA
Sequence of Phospholipid hydroperoxide glutathione peroxidase GPX4 (Homo sapiens) (P36969 whole entry, looked up): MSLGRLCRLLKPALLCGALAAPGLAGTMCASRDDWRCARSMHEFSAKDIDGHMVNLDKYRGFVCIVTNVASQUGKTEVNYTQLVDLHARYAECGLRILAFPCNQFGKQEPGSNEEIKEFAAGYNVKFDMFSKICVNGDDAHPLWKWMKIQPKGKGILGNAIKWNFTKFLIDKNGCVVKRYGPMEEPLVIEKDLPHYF

CC(=O)OC[C@]12C[C@H](OC(=O)CC(C)C)C(C)=C[C@H]1O[C@@H]1[C@H](O)C[C@@]2(C)[C@]12CO2
inactive: Potency [3] | Potency [4] | outcome [5] inactive [at 25.7 µM] | Potency [6] | Potency [7]
active: Potency [1] 632 nM | Potency [2] 317 nM | Potency [8] 3170 nM | Potency [9] 563 nM | Potency [10] 6320 nM | Potency [11] 709 nM | Potency [12] 893 nM | Potency [13] 2820 nM | Potency [14] 3980 nM | Potency [15] 1000 nM | Potency [16] 4470 nM | Potency [17] 1000 nM | Potency [18] 4470 nM | Potency [19] 2240 nM

CC1=CC2OC3[C@H](O)C[C@@](C)([C@]34CO4)[C@@]2(CO)[C@H](O)C1=O (stereo partly specified)
active: Potency [1] 1630 nM | Potency [2] 1830 nM | Potency [8] 3260 nM | Potency [9] 1640 nM | Potency [10] 14600 nM | Potency [11] 4610 nM | Potency [12] 1300 nM | Potency [14] 10000 nM | Potency [18] 14100 nM
inactive: Potency [3] | Potency [4] | outcome [5] | Potency [6] | Potency [7]

CC[C@@H](C)[C@@H]1NC(=O)[C@@H]2CCCN2C(=O)[C@@H](CC(O)CCl)OC(=O)CCNC(=O)[C@H](C)N(C)C(=O)[C@H](C(C)C)N(C)C1=O (stereo partly specified) (cyclo([NMeA][βAla][X7]P[aIle][NMeV]))
active: Potency [1] 608 nM | Potency [2] 483 nM | Potency [8] 968 nM | Potency [9] 685 nM | Potency [12] 2430 nM | Potency [13] 4470 nM | Potency [14] 4470 nM | Potency [16] 447 nM | Potency [17] 1000 nM | Potency [19] 3550 nM
inactive: Potency [3] | Potency [4] | outcome [5] inactive [at 25.7 µM] | Potency [6] | Potency [7] | max response [10] -21.3% | Potency [20] | Potency [18]

COC1C(O)C(C)OC(OC2C(CO)O[C@@H](O[C@@H]3CC4CCC5C(CC[C@]6(C)[C@@H](C7=CC(=O)OC7)CC[C@]56O)[C@@]4(C)[C@H](OC(C)=O)C3)C(O)C2O)C1O (stereo partly specified)
active: Potency [1] 2160 nM | Potency [2] 2420 nM | Potency [8] 2170 nM | Potency [9] 2430 nM | Potency [10] 4320 nM | Potency [13] 3550 nM | Potency [14] 6310 nM | Potency [15] 3550 nM | Potency [18] 3550 nM | Potency [19] 2820 nM
inactive: Potency [3] | Potency [4] | Potency [6] | Potency [7] | outcome [12] | Potency [16]

CC[C@@]1(O)C(=O)OCc2c1cc1n(c2=O)Cc2cc3c(OC)cccc3nc2-1
active: Potency [1] 7.1 nM | Potency [2] 10.1 nM | Potency [8] 5080 nM | Potency [9] 50.8 nM | Potency [10] 114 nM | Potency [11] 1280 nM | Potency [13] 631 nM | Potency [15] 1580 nM | Potency [16] 1120 nM | Potency [17] 89.1 nM | Potency [18] 5620 nM | Potency [19] 224 nM
inactive: Potency [3] | Potency [4] | Potency [6] | Potency [7]

C=C1[C@@H](C)[C@H]2[C@H](Cc3ccccc3)NC(=O)[C@]23[C@H](OC(C)=O)/C=C/[C@](C)(O)C(=O)[C@@H](C)C/C=C/[C@H]3[C@@H]1O
inactive: Potency [3] | outcome [5] | Potency [6] | Potency [13] | Potency [20] | Potency [15] | Potency [19]
active: Potency [1] 728 nM | Potency [2] 258 nM | Potency [8] 259 nM | Potency [9] 731 nM | Potency [10] 23100 nM | Potency [11] 2590 nM | Potency [16] 1260 nM | Potency [17] 1780 nM

C[C@H]1C/C=C/[C@H]2[C@@H]3O[C@]3(C)[C@@H](C)[C@H]3[C@H](Cc4ccccc4)NC(=O)[C@]32OC(=O)O/C=C/[C@@](C)(O)C1=O
active: Potency [1] 632 nM | Potency [2] 502 nM | Potency [8] 632 nM | Potency [9] 399 nM | Potency [10] 796 nM | Potency [11] 563 nM | Potency [17] 2510 nM | Potency [19] 3160 nM
inactive: Potency [3] | Potency [4] | outcome [5] inactive [at 25.7 µM] | Potency [6] | Potency [7] | Potency [13] | Potency [20] | Potency [14] | Potency [16]

C=C1[C@@H](C)C2[C@H](Cc3ccccc3)NC(=O)[C@@]23C(/C=C/C[C@H](C)C[C@@](C)(O)/C=C/[C@@H]3OC(C)=O)[C@@H]1O (stereo partly specified)
inactive: Potency [3] | outcome [5] | Potency [6] | Potency [7] | Potency [13] | Potency [14] | Potency [15]
active: Potency [1] 817 nM | Potency [2] 205 nM | Potency [8] 461 nM | Potency [9] 731 nM | Potency [10] 130 nM | Potency [17] 3980 nM

Cc1sc2c(c1C)C(c1ccc(Cl)cc1)=N[C@@H](CC(N)=O)c1nnc(C)n1-2
active: Potency [1] 64.9 nM and 132 nM | Potency [2] 51.5 nM and 148 nM | Potency [8] 366 nM | Potency [9] 259 nM
inactive: Potency [3] | Potency [4] | outcome [5] | Potency [6] | Potency [7] | max response [10] -29.9% | Potency [13] | Potency [20]

C[C@]12CC[C@H](O)C[C@H]1CC[C@@H]1[C@@H]2[C@H](O)C[C@]2(C)[C@@H](c3ccc(=O)oc3)CC[C@]12O
active: Potency [1] 16.3 nM | Potency [2] 45.9 nM | Potency [8] 10.3 nM | Potency [9] 36.6 nM | Potency [10] 146 nM | Potency [11] 51.7 nM | Potency [20] 501 nM | Potency [14] 100 nM | Potency [16] 355 nM | Potency [17] 355 nM | Potency [18] 100 nM
inactive: Potency [3] | Potency [4] | outcome [5] | Potency [6] | Potency [7]
